Experimental findings from PubChem BioAssay (Tox21) are described below.

Each structure is given as a SMILES string. Where “and” joins values, the source holds several entries; their conditions need not be identical. Equal entries are not always repeated. A number with no mark means an inactive call. Results filed as inconclusive are left out. Calls of active or inactive are those of the source. Unless noted, the call rests on the fitted dose curve; in most records, active means well fitted curve in the direction sought with a large enough effect in the repeat runs; inconclusive means weak or mixed curves; inactive means no such curve, though single readings can be large; an effect the other way counts as inactive or inconclusive.

Experiment [1] is described as follows: qHTS assay to identify small molecule antagonists of the estrogen receptor alpha (ER-alpha) signaling pathway using the BG1 cell line in the presence of 0.1 nM 17-beta-estradiol - cell viability counter screen (AID 1259241). Further: nearly all actives have a fitted effect of over 40% in size. Further: potency means the concentration at half of the fitted maximal effect. The method in brief:
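In this screen, hormone-deprived VM7Luc4E2 cells were seeded at 4,000 per well, dosed with compound and 0.1 nM estradiol final, and incubated 22 hr at 37C and 5% CO2; fluorogenic live-cell protease signal reported viability.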

Experiment [2] is described as follows: qHTS assay to identify small molecule antagonists of the androgen receptor (AR) signaling pathway using the MDA cell line in the presence of 0.5 nM R1881 - cell viability counter screen (AID 1259242). Further: nearly all actives have a fitted effect of over 45% in size. Further: potency means the concentration at half of the fitted maximal effect. The gist of the method: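 Steps: plate MDA-kb2 cells, rest 5 hr at 37C without CO2; pin in compounds in DMSO; add R1881 to 0.5 nM final; incubate 16 hr; add CellTiter-Fluor, 30 min; read fluorescence.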

For experiment [3], the target named is Estrogen receptor (Homo sapiens) (UniProt P03372). In words: qHTS assay to identify small molecule antagonists of the estrogen receptor alpha (ER-alpha) signaling pathway using the BG1 cell line in the presence of 0.1 nM 17-beta-estradiol (AID 1259244). Further: nearly all actives have a fitted effect of over 50% in size. Further: potency means the concentration at half of the fitted maximal effect. The method in brief:
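Antagonist mode: compounds in DMSO are pinned onto VM7Luc4E2 reporter cells, 0.1 nM final 17beta-estradiol is added, and after 22 h at 37C luciferase luminescence is measured with ONE-Glo.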

Experiment [4] in a line: qHTS assay to identify small molecule HDAC inhibitors (AID 1259364).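 Further: wild-type HCT-116 cells with endogenous class I/II HDAC activity; top concentration of the series differs between compounds; nearly all actives have a fitted effect of over 45% in size.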 The gist of the method:
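Cells (HCT-116, wild type) are seeded at 1,500 per well, incubated overnight, treated with compound in DMSO for 2 hr, then developed with HDAC-Glo I/II reagent for 30 min at room temperature.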

Experiment [5] in a line: qHTS assay to identify small molecule HDAC inhibitors - cell viability counter screen (AID 1259365). Further: series mostly up to about 92 µM; nearly all actives have a fitted effect of over 50% in size. The method in brief: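 Measured quantity is CellTiter-Glo luminescence from wild-type HCT-116 cells after compound incubation of 2hr at 37C, 5% CO2; reagent developed 30min at room temperature.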
Experiment [6] can be described thus: qHTS assay to identify small molecule agonists of the sonic hedgehog signaling (Shh) pathway - cell viability counter screen (AID 1259366). Further: nearly all actives have a fitted effect of over 50% in size. Further: potency means the concentration at half of the fitted maximal effect. The method in brief: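 In quantitative high-throughput format, 3T3 Gli1-Luc cells were exposed to compounds for 24hr and multiplexed for viability using CellTiter-Fluor, incubated 1hr at 37C before the fluorescence read.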

Experiment [7] is described as follows: qHTS assay to identify small molecule agonists of the sonic hedgehog signaling (Shh) pathway (AID 1259368; calls by dose curve;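 further: NIH/3T3-derived 3T3Gli1-Luc cells carrying a stable Gli1-driven firefly luciferase reporter; series mostly up to about 92 µM; nearly all actives have a fitted effect of over 15% in size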). The method in brief: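 Cells of a mouse NIH/3T3 clone stably expressing luciferase under the Gli1 transcriptional response element are exposed to test chemicals for 24 hr at 37 C. Pathway activation is detected as a rise in luminescence.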
Experiment [8] can be described thus: qHTS assay to identify small molecule agonists of the androgen receptor (AR) signaling pathway in the presence of an antagonist - cell viability counter screen (AID 1259379). Further: nearly all actives have a fitted effect of over 25% in size. Further: potency means the concentration at half of the fitted maximal effect. The gist of the method: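 Cytotoxicity is assessed by CellTiter-Fluor in MDA-kb2 cells carrying an MMTV-driven luciferase reporter. Cells receive 3.0uM nilutamide plus compounds at 15 concentrations and incubate 16 hr at 37C without CO2 before fluorescence reading.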

The nature of experiment [9]: qHTS assay to identify small molecule agonists of the estrogen receptor beta (ER-beta) signaling pathway - cell viability counter screen (AID 1259380). Further: nearly all actives have a fitted effect of over 30% in size. The method in brief:
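Cytotoxicity is measured in parallel with the reporter screen: after 16 hr compound exposure at 37C and a 2 hr LiveBLAzer step, CellTiter-Glo is added to the same ER-beta-UAS-bla HEK293T wells and luminescence read after 30 min.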

The target in experiment [10] is Androgen receptor (Homo sapiens) (UniProt P10275). In words: qHTS assay to identify small molecule agonists of the androgen receptor (AR) signaling pathway in the presence of an antagonist (AID 1259381; calls by dose curve; further: nearly all actives have a fitted effect of over 15% in size). The gist of the method: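 Agonist-mode confirmation screen: human MDA-kb2 cells stably expressing luciferase under an MMTV promoter bearing AR and GR response elements, co-treated with 3.0uM nilutamide (final). Luminescence measured after 16hr compound incubation.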
Androgen receptor (Homo sapiens), sequence (P10275 whole entry, looked up): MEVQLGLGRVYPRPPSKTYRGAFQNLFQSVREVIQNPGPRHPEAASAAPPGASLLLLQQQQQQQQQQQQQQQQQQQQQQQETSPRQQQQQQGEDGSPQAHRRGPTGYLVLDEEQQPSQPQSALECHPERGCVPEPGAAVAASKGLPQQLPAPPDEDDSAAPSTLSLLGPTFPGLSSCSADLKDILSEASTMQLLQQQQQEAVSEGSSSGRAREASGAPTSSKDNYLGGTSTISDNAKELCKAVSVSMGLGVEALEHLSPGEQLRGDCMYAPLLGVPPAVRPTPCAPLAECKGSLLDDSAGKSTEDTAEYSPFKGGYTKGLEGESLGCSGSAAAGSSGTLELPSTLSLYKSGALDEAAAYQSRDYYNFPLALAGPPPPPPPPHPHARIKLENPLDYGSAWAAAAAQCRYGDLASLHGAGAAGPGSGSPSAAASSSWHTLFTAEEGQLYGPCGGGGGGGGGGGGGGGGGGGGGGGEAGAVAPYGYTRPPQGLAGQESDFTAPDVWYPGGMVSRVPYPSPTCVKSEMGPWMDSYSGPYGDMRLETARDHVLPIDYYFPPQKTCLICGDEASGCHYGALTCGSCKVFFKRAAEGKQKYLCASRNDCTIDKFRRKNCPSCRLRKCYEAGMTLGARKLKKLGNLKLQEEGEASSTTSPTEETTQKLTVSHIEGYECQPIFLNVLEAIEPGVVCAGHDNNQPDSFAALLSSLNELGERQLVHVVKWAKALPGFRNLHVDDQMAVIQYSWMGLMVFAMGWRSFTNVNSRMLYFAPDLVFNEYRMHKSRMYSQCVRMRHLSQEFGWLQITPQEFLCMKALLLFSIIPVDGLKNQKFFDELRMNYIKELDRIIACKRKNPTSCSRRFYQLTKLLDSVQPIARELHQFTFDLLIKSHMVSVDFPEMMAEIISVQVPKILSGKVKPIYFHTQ

Experiment [11] in a line: qHTS assay to identify small molecule antagonists of the estrogen receptor beta (ER-beta) signaling pathway - cell viability counter screen (AID 1259382). Further: series mostly up to about 92 µM; nearly all actives have a fitted effect of over 55% in size. The gist of the method: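 Cytotoxicity counter screen multiplexed with the beta-lactamase antagonist assay: GripTite HEK293T ER-beta-bla cells were treated 16 hr with test chemicals in the presence of 1nM 17-beta-estradiol, and viability was measured by CellTiter-Glo.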

Experiment [12] deals with Estrogen receptor (Homo sapiens) (UniProt P03372). Description: qHTS assay to identify small molecule agonists of the estrogen receptor alpha (ER-alpha) signaling pathway in the presence of an antagonist (AID 1259383; calls by dose curve; further: top concentration of the series differs between compounds; nearly all actives have a fitted effect of over 15% in size). The method in brief: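 Agonist-mode confirmation in the presence of the ER antagonist ICI-182,780 at 10.0nM final. Breast-derived VM7Luc4E2 reporter cells were exposed to compounds for 22hr, and ERE-driven luciferase was quantified by luminescence.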
Estrogen receptor (Homo sapiens), sequence (P03372 whole entry, looked up): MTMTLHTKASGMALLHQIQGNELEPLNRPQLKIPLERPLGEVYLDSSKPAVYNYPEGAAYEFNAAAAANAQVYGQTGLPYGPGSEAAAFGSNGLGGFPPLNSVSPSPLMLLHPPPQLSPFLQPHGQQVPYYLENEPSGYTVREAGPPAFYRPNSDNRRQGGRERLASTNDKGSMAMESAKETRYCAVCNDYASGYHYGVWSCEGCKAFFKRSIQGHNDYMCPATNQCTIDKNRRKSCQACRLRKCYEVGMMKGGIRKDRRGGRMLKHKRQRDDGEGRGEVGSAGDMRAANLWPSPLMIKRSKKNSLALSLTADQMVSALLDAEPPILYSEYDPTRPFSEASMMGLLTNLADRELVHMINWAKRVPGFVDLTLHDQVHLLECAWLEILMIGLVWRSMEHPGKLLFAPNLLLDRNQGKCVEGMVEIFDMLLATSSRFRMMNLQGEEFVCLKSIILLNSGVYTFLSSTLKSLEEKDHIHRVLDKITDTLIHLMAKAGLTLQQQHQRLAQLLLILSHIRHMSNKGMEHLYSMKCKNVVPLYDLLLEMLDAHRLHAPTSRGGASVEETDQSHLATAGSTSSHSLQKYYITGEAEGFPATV

Experiment [13] can be described thus: qHTS assay to identify small molecule agonists or antagonists of the thyroid stimulating hormone receptor (TSHR) signaling pathway - wild type cell line counter screen (AID 1259384; calls by dose curve). The gist of the method:
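Wild-type Hek293 cells, 800/well, 18 h at 37C, then compound with Ro20-1724 for 30 min RT. cAMP by HTRF (cAMP-d2/anti-cAMP cryptate), 1 h RT, fluorescence read. 15 concentrations, triplicates.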

The nature of experiment [14]: qHTS assay to identify small molecule phospholipidosis (PLD) inducers (AID 1259344; active means well fitted curve in the direction sought with a large enough effect; an effect the other way counts as inactive or inconclusive). The method in brief: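 Image-based: LipidTOX Red pit count/intensity per well and per cell; HepG2, 24 h compound at 37 C, PFA fixation, Hoechst counterstain.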
The nature of experiment [15]: qHTS assay to identify small molecule antagonists of the sonic hedgehog signaling (Shh) pathway - cell viability counter screen (AID 1259367). Further: nearly all actives have a fitted effect of over 55% in size. Further: potency means the concentration at half of the fitted maximal effect. The gist of the method:
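Tox21 library chemicals were tested on a Gli1-Luc NIH/3T3 clone (2,000 cells/well) stimulated by conditioned medium; viability was quantified as fluorescence from CellTiter-Fluor reagent added at 23 hr.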

Experiment [16] in a line: qHTS assay to identify small molecule antagonists of the sonic hedgehog signaling (Shh) pathway (AID 1259369; calls by dose curve; further: nearly all actives have a fitted effect of over 45% in size; further: potency means the concentration at half of the fitted maximal effect). The gist of the method: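 Cells are plated and held 4hr at 37 C, compounds (DMSO) are pinned in, conditioned medium is added to stimulate the pathway, and after 24hr luciferase reagent is added for 30min before luminescence is read.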
Experiment [17] addresses Thyrotropin receptor (Homo sapiens) (UniProt P16473). In words: qHTS assay to identify small molecule antagonists of the thyroid stimulating hormone receptor (TSHR) signaling pathway (AID 1259385; calls by dose curve; further: nearly all actives have a fitted effect of over 20% in size). The gist of the method: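 TSHR-HEK293 cells (800/well) plated 18 h, then compounds with Ro20-1724 and TSH at 1.5 ng/mL final, 30 min at room temperature. cAMP quantified by HTRF (cAMP-d2/anti-cAMP-cryptate, 1 h); 15 concentrations in triplicate.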

Experiment [18] deals with Estrogen receptor beta (Homo sapiens) (UniProt Q92731). Description: qHTS assay to identify small molecule agonists of the estrogen receptor beta (ER-beta) signaling pathway (AID 1259377; active means well fitted activation curve with a large enough effect in the signal ratio in the repeat runs, not every such curve was filed as active; the % refers to the signal ratio). The method in brief: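 Reporter cells (HEK293T, ER-beta-UAS-bla) receive compounds or DMSO after a 6 hr pre-incubation. They then incubate 16 hr at 37C/5% CO2, and fluorescence from LiveBLAzer B/G substrate is measured after 2 hours at room temperature.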
Estrogen receptor beta (Homo sapiens), sequence (Q92731 whole entry, looked up): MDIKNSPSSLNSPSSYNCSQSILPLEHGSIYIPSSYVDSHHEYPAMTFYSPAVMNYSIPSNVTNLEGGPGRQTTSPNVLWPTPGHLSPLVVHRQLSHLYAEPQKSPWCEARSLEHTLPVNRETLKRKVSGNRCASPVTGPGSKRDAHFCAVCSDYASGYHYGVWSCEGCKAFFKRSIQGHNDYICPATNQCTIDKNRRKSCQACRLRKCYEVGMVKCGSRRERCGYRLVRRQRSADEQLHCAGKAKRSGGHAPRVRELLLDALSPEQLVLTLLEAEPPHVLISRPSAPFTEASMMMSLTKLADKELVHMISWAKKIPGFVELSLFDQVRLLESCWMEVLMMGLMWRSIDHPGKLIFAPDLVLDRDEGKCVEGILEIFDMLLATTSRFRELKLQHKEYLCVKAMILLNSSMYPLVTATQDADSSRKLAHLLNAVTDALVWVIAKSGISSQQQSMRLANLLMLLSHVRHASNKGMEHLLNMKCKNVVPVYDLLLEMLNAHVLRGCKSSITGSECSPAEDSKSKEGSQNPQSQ

Experiment [19] has the same target. Description: qHTS assay to identify small molecule antagonists of the estrogen receptor beta (ER-beta) signaling pathway (AID 1259378; active means well fitted inhibition curve with a large enough effect in the signal ratio in the repeat runs, not every such curve was filed as active; the % refers to the signal ratio). The method in brief:
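ER-beta-UAS-bla HEK293T cells in 2% charcoal-stripped FBS medium treated with compound plus 1nM final 17-beta-estradiol for 16 hr at 37C. Beta-lactamase reporter read by FRET substrate fluorescence after 2 hours at room temperature.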

Thyrotropin receptor (Homo sapiens), sequence (P16473 whole entry, looked up): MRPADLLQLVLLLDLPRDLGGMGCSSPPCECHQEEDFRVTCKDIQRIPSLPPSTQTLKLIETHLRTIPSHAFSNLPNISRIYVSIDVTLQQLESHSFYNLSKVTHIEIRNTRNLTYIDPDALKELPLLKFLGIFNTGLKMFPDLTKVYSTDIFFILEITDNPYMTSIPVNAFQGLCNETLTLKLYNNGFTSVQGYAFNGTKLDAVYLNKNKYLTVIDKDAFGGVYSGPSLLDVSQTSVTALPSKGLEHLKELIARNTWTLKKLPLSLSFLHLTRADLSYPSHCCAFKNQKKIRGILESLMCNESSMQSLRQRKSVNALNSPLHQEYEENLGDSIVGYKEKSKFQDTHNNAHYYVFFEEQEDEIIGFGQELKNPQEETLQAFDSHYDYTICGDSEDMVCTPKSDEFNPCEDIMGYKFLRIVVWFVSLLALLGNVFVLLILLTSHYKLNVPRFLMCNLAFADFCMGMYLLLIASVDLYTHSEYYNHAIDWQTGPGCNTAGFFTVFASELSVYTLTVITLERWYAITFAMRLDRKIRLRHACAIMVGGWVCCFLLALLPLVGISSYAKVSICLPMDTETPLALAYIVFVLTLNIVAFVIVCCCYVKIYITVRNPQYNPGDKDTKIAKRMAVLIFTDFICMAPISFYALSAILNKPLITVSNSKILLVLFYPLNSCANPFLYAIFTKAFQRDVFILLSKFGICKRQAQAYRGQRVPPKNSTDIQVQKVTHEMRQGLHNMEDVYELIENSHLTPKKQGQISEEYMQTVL

In the case of `CC1=NC(C)OC1C` (stereo not drawn), the Potency result in experiment [1], in [2], in experiment [3], in [4], in [5] and in experiment [6] was “inactive” throughout. In addition, the Potency result in experiment [7], in [8], in experiment [9], in [10], in experiment [11] and in [12] was “inactive” each time. In addition, the compound was called inactive in [13].

On to `NC(=O)CC[C@@H]1NC(=O)[C@H](Cc2ccccc2)NC(=O)[C@H](Cc2ccc(O)cc2)NC(=O)CCSSC[C@@H](C(=O)N2CCC[C@H]2C(=O)N[C@@H](CCCN=C(N)N)C(=O)NCC(N)=O)NC(=O)[C@H](CC(N)=O)NC1=O`, for which the Potency entry in experiment [1], in experiment [2], in experiment [14], in [4], in [5] and in [6] was “inactive” each time. The Potency result in experiment [15], in experiment [7], in [8], in experiment [9] and in experiment [11] was “inactive” in each case. In experiment [13], the compound was called inactive.

On to `Nc1ccccc1O`, for which the Potency in [1] was 53.8 µM (active); in [3], 30.2 µM (active); in [6], 24 µM (active); in experiment [15], 19.1 µM (active); in experiment [16] it was 6.77 µM (active). The Potency result in [2], in [5], in experiment [7], in [11], in [12] and in experiment [17] was “inactive” in each case. For the same compound, the compound was called inactive in [13].

As for `[Cl][Au]([Cl])[Cl]`, the Potency was 68.6 µM (active) in experiment [1]; 24.3 µM (active) in experiment [2]; 3.86 µM (active) in [6]; 4.86 µM (active) in [15]; 0.172 µM (active) in experiment [16]; 54.5 µM (active) in experiment [8]. Besides, the Potency result in experiment [4] and in [7] was “inactive” each time. Further, the compound was classed as inactive in [13].

`CC(C)(C)c1ccc(C(=O)O)cc1`: the Potency result in [1], in experiment [2], in experiment [4], in experiment [5], in experiment [6] and in experiment [15] was “inactive” throughout. Moreover, the Potency result in experiment [7], in experiment [16], in [18], in experiment [8], in [9] and in experiment [11] was “inactive” in each case. Further, the Potency result in [17] is “inactive”. The compound was called inactive in experiment [13].

As for `COc1cc(-c2ccc(N=C=O)c(OC)c2)ccc1N=C=O`, the Potency entry in experiment [1], in experiment [2], in [4], in experiment [5], in experiment [6] and in [15] was “inactive” each time. For the same compound, the Potency result in [7], in [18], in experiment [19], in [8], in experiment [9] and in [11] was “inactive” throughout.

In the case of `O=[N+]([O-])c1ccccc1Nc1ccccc1`, the Potency result in [1], in experiment [2], in experiment [4], in experiment [5], in experiment [6] and in [15] was “inactive” each time. Moreover, the Potency entry in experiment [7], in experiment [18], in [19], in experiment [8], in experiment [9] and in [11] was “inactive” throughout. Moreover, the Potency result in experiment [12] is “inactive”. Also, in experiment [13], the outcome was inactive.

With `Oc1ccc2cc(SSc3ccc4cc(O)ccc4c3)ccc2c1`, the Potency entry in experiment [1], in experiment [2], in experiment [4], in experiment [5], in experiment [7] and in experiment [11] was “inactive” each time. The Potency was 61.2 µM (active) and 48.6 µM (active) in experiment [15]; 19.4 µM (active) and 21.7 µM (active) in experiment [16]; 61.2 µM (active) and 61.1 µM (active) in experiment [8]. For the same compound, in experiment [13], the result was inactive.

As for `CCN(C(=O)N(CC)c1ccccc1)c1ccccc1`, the Potency entry in [1], in [2], in [4], in experiment [5], in [6] and in experiment [15] was “inactive” in each case. Further, the Potency entry in experiment [7], in [8], in [9], in experiment [11] and in experiment [17] was “inactive” in each case. Also, the compound was classed as inactive in experiment [13].
